According to PubChem BioAssay (Tox21):
Inconclusive results are not listed. Entries that show only a call come without a potency. The source holds several records for some structures; these can differ, active in one and inactive in another. The source made the active and inactive calls. Calls come from the whole dose curve; as a rule, active = well fitted cell-killing curve with a large enough effect in the repeat runs; inconclusive = weak or mixed curves, or effect the other way; inactive = no such curve, though single readings can be large or run the other way.

test: qHTS assay to identify small molecule agonists of the RXR signaling pathway - cell viability counter screen (AID 1159529); settings: RXR-alpha-bla HEK293T viability, CellTiter-Glo, 16 h; series mostly up to 76.8 µM; note: nearly all actives have a fitted effect of over 50% in size
How it was run: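 Compounds dissolved in DMSO were pinned onto HEK 293T cells carrying a beta-lactamase reporter under RXR-alpha control and incubated 16 hr. Cytotoxicity was then quantified by CellTiter-Glo luminescence.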
Potency is the fitted concentration of half-maximal effect.

Question: Which Potency does the source give for `COC(=O)C(C)Oc1ccc(Oc2ncc(C(F)(F)F)cc2Cl)cc1` (stereo not drawn) here?
Answer: inactive

Question: Which Potency does the source give for `c1ccc2c(c1)ccc1ncccc12` here?
Answer: inactive

Question: Which Potency does the source give for `CC(C)=CCO` here?
Answer: inactive

Question: Which Potency does the source give for `O=S1(=O)CCCO1` here?
Answer: inactive

Question: For `Oc1c(Cl)ccc(Cl)c1Cl`, which Potency is on record?
Answer: inactive

Question: With `CC(C)[N+](C)(CCOC(=O)C1c2ccccc2Oc2ccccc21)C(C)C` as the compound, how does the Potency read?
Answer: inactive

Question: For `CC(=O)Oc1ccc(C(c2ccc(OC(C)=O)cc2)c2ccccn2)cc1`, which Potency is on record?
Answer: inactive

Question: For `CNC[C@H](O)c1ccc(O)c(O)c1`, which Potency is on record?
Answer: inactive

Question: With `OCCNCCO` as the compound, how does the Potency read?
Answer: inactive

Question: Which Potency does the source give for `C=CN1CCCC1=O` here?
Answer: inactive

Question: With `CCc1cccc2c3c([nH]c12)C(CC)(CC(=O)O)OCC3` (stereo not drawn) as the compound, how does the Potency read?
Answer: inactive

Question: Which Potency does the source give for `O=Cc1ccccc1C=O` here?
Answer: inactive

Question: With `OC[C@@H](O)[C@@H](O[C@@H]1O[C@H](CO)[C@H](O)[C@H](O)[C@H]1O)[C@H](O)[C@@H](O)CO` as the compound, how does the Potency read?
Answer: inactive

Question: With `CC(C)(C)c1cccc(C(C)(C)C)c1O` as the compound, how does the Potency read?
Answer: inactive

Question: With `CN(C)C` as the compound, how does the Potency read?
Answer: inactive

Question: Which Potency does the source give for `C=CCCCCCCCCCC` here?
Answer: inactive

Question: Which Potency does the source give for `CC1(C)OC(=O)NC1=O` here?
Answer: inactive

Question: Which Potency does the source give for `C=CC(=O)OCCCC` here?
Answer: inactive

Question: Which Potency does the source give for `O=C(O)c1ccc(O)cc1` here?
Answer: inactive

Question: With `Nc1cc(Cl)c(N)c(Cl)c1` as the compound, how does the Potency read?
Answer: inactive

Question: For `CCCCCC1C(=O)CCC1CC(=O)OC` (stereo not drawn), which Potency is on record?
Answer: inactive

Question: For `COCCOCCOCCO`, which Potency is on record?
Answer: inactive

Question: With `Cc1ccc(S(=O)(=O)NCl)cc1` as the compound, how does the Potency read?
Answer: inactive

Question: With `Cc1ccc(C(C)(C)C)c(O)c1` as the compound, how does the Potency read?
Answer: 47.4 µM (active) and inactive

Question: For `CC(=O)OC(C)C`, which Potency is on record?
Answer: inactive

Question: With `CC/C(=C(/CC)c1ccc(O)cc1)c1ccc(O)cc1` as the compound, how does the Potency read?
Answer: inactive

Question: Which Potency does the source give for `Nc1ccc2c(O)cc(S(=O)(=O)O)cc2c1` here?
Answer: inactive

Question: With `CC[C@]12CCCN3CCc4c(n(c5ccccc45)[C@@](O)(C(=O)OC)C1)[C@@H]32` as the compound, how does the Potency read?
Answer: inactive
